{"source": "PubChem BioAssay (NCI)", "note": "About 79,000 compounds went through this panel and 15% of them were active in at least one assay; those are over-represented in the sample as a whole. Active and inactive are the calls of the source. Rule as the data show it: active = growth inhibition above about 70%; inactive = the rest.", "data": [{"assay": "NCI Yeast Anticancer Drug Screen. Data for the rad50 strain (AID 155);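 also: 0% = growth of vehicle-only cultures of the same strain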", "details": "S. cerevisiae rad50 strain growth inhibition; at 50.0 µM; active compounds read high", "outline": "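Yeast carrying a defined DNA repair defect were exposed to test compounds, and growth was compared with vehicle-treated controls to give percent inhibition.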", "values": [{"molecule": "O=C(Nc1ccccc1-c1nn(C(=S)Nc2ccccc2)c(=S)n(C(=S)Nc2ccccc2)c1=O)C(F)(F)F", "growth inhibition": "47.1% (inactive)"}, {"molecule": "Cc1ccc(N=C(N)NN=C(c2ccc(Cl)cc2)c2ccc(Cl)cc2)cc1", "growth inhibition": "65.7% (inactive)"}, {"molecule": "Cc1cccc(C)c1N1C(=O)C(=O)C(c2nc3ccccc3s2)/C(=N/NC(=O)c2ccccc2O)C1=O", "note": "(stereo not drawn)", "growth inhibition": "71.9% (active)"}, {"molecule": "CN(C)CC1CC/C(=C\\c2ccc(O)cc2)C1=O", "note": "(stereo not drawn)", "growth inhibition": "89.2% (active)"}, {"molecule": "CCCCCC=C(c1cc(Br)cc(C(=O)O)c1O)c1cc(Br)cc(C(=O)O)c1O", "growth inhibition": "89.2% (active)"}, {"molecule": "CCS(CC)(CC)CC1CCCC2=CCC(P(=O)(c3ccccc3)c3ccccc3)CC21", "note": "(stereo not drawn)", "growth inhibition": "87.2% (active)"}, {"molecule": "Cc1c[n+](=O)c2ccccc2n1[O-]", "growth inhibition": "2.6% (inactive)"}, {"molecule": "O=C1CC(=S)NC(=S)N1", "growth inhibition": "12.8% (inactive)"}, {"molecule": "CC1=NN(C(=O)c2ccc(Cl)cc2)C(=O)C1N=Nc1ccc(S(=O)(=O)Nc2ncccn2)cc1", "note": "(stereo not drawn)", "growth inhibition": "55.7% (inactive)"}, {"molecule": "COC(=O)c1cc(=O)n(-c2ccccc2OC)c(SC)n1", "growth inhibition": "89.5% (active)"}, {"molecule": "CCCCN(CCCC)Cc1ccc(NC(C(=O)c2ccccc2)c2ccccc2)cc1", "note": "(stereo not drawn)", "growth inhibition": "85.8% (active)"}, {"molecule": "Cn1cc(/C=C/[N+](=O)[O-])c2ccc(OCc3ccccc3)cc21", "growth inhibition": "4.75% (inactive)"}, {"molecule": "O=C(c1ccc([N+](=O)[O-])cc1)N1CCCSC1=S", "growth inhibition": "26.8% (inactive)"}, {"molecule": "CCCCCCCCC(=O)NCCN(CCN)C(=O)CCCCCCCC", "growth inhibition": "90.2% (active)"}, {"molecule": "Cc1nc2sc3c(c2c2nnnn12)CCCC3", "growth inhibition": "6.6% (inactive)"}, {"molecule": "CCC(CC)(C(=O)Nc1ccc2c(c1)c(=O)c1ccccc1n2C)C(=O)Nc1ccc2c(c1)c(=O)c1ccccc1n2C", "growth inhibition": "97% (active)"}, {"molecule": "Cc1ccccc1N1CCN(c2c3c(nc4ccccc24)CCCCC3)CC1", "growth inhibition": "97.2% (active)"}, {"molecule": "O=C(Nc1ccccc1)c1cc(Cl)ccc1O", "growth inhibition": "62.8% (inactive)"}, {"molecule": "CCCCCCCCCCCCCCCCCCOP(=O)([O-])OC1CC[N+](C)(C)CC1", "growth inhibition": "90% (active)"}, {"molecule": "CN(C)c1ccc(C(O)(Cc2cccc(C#N)c2)c2ccc(N(C)C)cc2)cc1", "growth inhibition": "63.5% (inactive)"}, {"molecule": "CC(=O)N1CCC(Cc2ccccc2)CC1", "growth inhibition": "2.3% (inactive)"}, {"molecule": "O=[N+]([O-])c1ccc(-n2ncc3cccnc32)c([N+](=O)[O-])c1", "growth inhibition": "99% (active)"}, {"molecule": "CC(C)OC(=O)c1ccc(NCC2=CC(=O)C=CC2=O)cc1Cl", "growth inhibition": "90.7% (active)"}]}, {"assay": "NCI Yeast Anticancer Drug Screen. Data for the mec2-1 strain (AID 157)", "details": "S. cerevisiae mec2-1 strain, at 5.0 µM (retest, dose inferred, filed as 0.5), active compounds read high", "outline": "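Yeast mec2-1 mutant treated with compound. Readout: growth inhibition vs vehicle controls.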", "values": [{"molecule": "OC1C2COc3nc4ccccc4n3C(O2)C1O", "note": "(stereo not drawn)", "growth inhibition": "-54% (inactive)"}, {"molecule": "CN(C)CC1Cc2ccsc2C1=O", "note": "(stereo not drawn)", "growth inhibition": "5% (inactive)"}, {"molecule": "CCCC(O)C[N+](=O)[O-]", "note": "(stereo not drawn)", "growth inhibition": "-1% (inactive)"}, {"molecule": "CC1=NC(C)=C(/C(C)=N/NC(=O)c2ccccc2O)C(C)/C1=C(/C)NNC(=O)c1ccccc1O", "note": "(stereo not drawn)", "growth inhibition": "12% (inactive)"}, {"molecule": "O=[N+]([O-])c1cccc(S(=O)(=O)N/N=C/c2cc(I)cc([N+](=O)[O-])c2O)c1", "growth inhibition": "5% (inactive)"}, {"molecule": "CNC(=O)OC(C)CN1c2ccccc2Sc2ccc(Cl)cc21", "note": "(stereo not drawn)", "growth inhibition": "-11% (inactive)"}, {"molecule": "O=[N+]([O-])c1ccc(NSc2ccccc2)cc1", "growth inhibition": "2% (inactive)"}, {"molecule": "CCOc1ccc2c(c1)nc1ccccc1[n+]2CC", "growth inhibition": "7% (inactive)"}, {"molecule": "O=C1C=CC(=O)c2c(O)c(N3CCN(CCO)CC3)c(Cl)c(O)c21", "growth inhibition": "33% (inactive)"}, {"molecule": "O=C1CSC(c2cccc([N+](=O)[O-])c2)N1c1ccc(-c2ccc(-n3c(-c4ccccc4)nc4ccccc4c3=O)cc2)cc1", "note": "(stereo not drawn)", "growth inhibition": "-2% (inactive)"}, {"molecule": "CCC(=O)c1ccc2ccc3ccccc3c2c1", "growth inhibition": "8% (inactive)"}, {"molecule": "N#CSCc1c(Cl)cccc1Cl", "growth inhibition": "40% (inactive)"}, {"molecule": "O=[N+]([O-])/C(C(Cl)=C(Cl)Cl)=C(/Sc1ccccc1)N1CCOCC1", "growth inhibition": "2% (inactive)"}, {"molecule": "COc1c2occc2c(OC)c2c(C)c(C(=O)OCCN3CCOCC3)oc12", "growth inhibition": "-3% (inactive)"}, {"molecule": "COc1cnn(-c2ccccc2)c(=O)c1SCc1ccc(Cl)c(Cl)c1", "growth inhibition": "-3% (inactive)"}, {"molecule": "COc1ccc(/C=C/c2c[n+]([O-])ccc2[N+](=O)[O-])cc1", "growth inhibition": "18% (inactive)"}, {"molecule": "CS(=O)(=O)OCCCN(CCCOS(C)(=O)=O)c1ccc(C=Nc2ccc(-c3csc(COc4ccc(Br)cc4Br)n3)cc2)cc1", "growth inhibition": "6% (inactive)"}, {"molecule": "O=C(Nc1ccccc1-c1nn(C(=S)Nc2ccccc2)c(=S)n(C(=S)Nc2ccccc2)c1=O)C(F)(F)F", "growth inhibition": "2% (inactive)"}, {"molecule": "Cc1ccc(N=C(N)NN=C(c2ccc(Cl)cc2)c2ccc(Cl)cc2)cc1", "growth inhibition": "4% (inactive)"}, {"molecule": "Cc1cccc(C)c1N1C(=O)C(=O)C(c2nc3ccccc3s2)/C(=N/NC(=O)c2ccccc2O)C1=O", "note": "(stereo not drawn)", "growth inhibition": "16% (inactive)"}, {"molecule": "CN(C)CC1CC/C(=C\\c2ccc(O)cc2)C1=O", "note": "(stereo not drawn)", "growth inhibition": "-19% (inactive)"}, {"molecule": "CCCCCC=C(c1cc(Br)cc(C(=O)O)c1O)c1cc(Br)cc(C(=O)O)c1O", "growth inhibition": "0% (inactive)"}, {"molecule": "CCS(CC)(CC)CC1CCCC2=CCC(P(=O)(c3ccccc3)c3ccccc3)CC21", "note": "(stereo not drawn)", "growth inhibition": "18% (inactive)"}, {"molecule": "Cc1c[n+](=O)c2ccccc2n1[O-]", "growth inhibition": "-14% (inactive)"}, {"molecule": "O=C1CC(=S)NC(=S)N1", "growth inhibition": "0% (inactive)"}, {"molecule": "CC1=NN(C(=O)c2ccc(Cl)cc2)C(=O)C1N=Nc1ccc(S(=O)(=O)Nc2ncccn2)cc1", "note": "(stereo not drawn)", "growth inhibition": "4% (inactive)"}, {"molecule": "COC(=O)c1cc(=O)n(-c2ccccc2OC)c(SC)n1", "growth inhibition": "-1% (inactive)"}, {"molecule": "CCCCN(CCCC)Cc1ccc(NC(C(=O)c2ccccc2)c2ccccc2)cc1", "note": "(stereo not drawn)", "growth inhibition": "25% (inactive)"}, {"molecule": "Cn1cc(/C=C/[N+](=O)[O-])c2ccc(OCc3ccccc3)cc21", "growth inhibition": "-3% (inactive)"}, {"molecule": "O=C(c1ccc([N+](=O)[O-])cc1)N1CCCSC1=S", "growth inhibition": "-7% (inactive)"}, {"molecule": "CCCCCCCCC(=O)NCCN(CCN)C(=O)CCCCCCCC", "growth inhibition": "-43% (inactive)"}, {"molecule": "Cc1nc2sc3c(c2c2nnnn12)CCCC3", "growth inhibition": "8% (inactive)"}, {"molecule": "CCC(CC)(C(=O)Nc1ccc2c(c1)c(=O)c1ccccc1n2C)C(=O)Nc1ccc2c(c1)c(=O)c1ccccc1n2C", "growth inhibition": "-3% (inactive)"}, {"molecule": "Cc1ccccc1N1CCN(c2c3c(nc4ccccc24)CCCCC3)CC1", "growth inhibition": "7% (inactive)"}, {"molecule": "O=C(Nc1ccccc1)c1cc(Cl)ccc1O", "growth inhibition": "3% (inactive)"}, {"molecule": "CCCCCCCCCCCCCCCCCCOP(=O)([O-])OC1CC[N+](C)(C)CC1", "growth inhibition": "98% (active)"}, {"molecule": "CN(C)c1ccc(C(O)(Cc2cccc(C#N)c2)c2ccc(N(C)C)cc2)cc1", "growth inhibition": "0% (inactive)"}, {"molecule": "CC(=O)N1CCC(Cc2ccccc2)CC1", "growth inhibition": "-46% (inactive)"}, {"molecule": "O=[N+]([O-])c1ccc(-n2ncc3cccnc32)c([N+](=O)[O-])c1", "growth inhibition": "-12% (inactive)"}, {"molecule": "CC(C)OC(=O)c1ccc(NCC2=CC(=O)C=CC2=O)cc1Cl", "growth inhibition": "44% (inactive)"}]}]}
